Results on 39 compounds are retold here after PubChem BioAssay.

Active and inactive are the calls of the source.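 How the source made its calls: active means primary screen hit whose fluorescence ratio, in both repeats, exceeds the weak agonist control mean by 3 SD; inactive means the rest.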

The subject of the experiment is TRPC4 (transient receptor potential cation channel C4 beta), mouse. Briefly: positive allosteric modulators of mouse TRPC4, confirmation, cell-based, second round, Fluo-4, HEK293 TRPC4beta/mu-opioid, 1 µM (AID 2554). The note with it: DAMGO EC20, Fluo-4 calcium flux, at 1 µM; active compounds read high.
Regarding `COc1cc(/C=C2\C(=N)N3N=C(S(C)(=O)=O)SC3=NC2=O)ccc1OC(=O)c1cccs1`, the outcome was inactive. The same measure, in the same setting: to `c1ccc(CN2CCN(c3nc4ccccc4s3)CC2)cc1` belongs “inactive”. The same measure, in the same setting: to `COc1ccccc1N(C(=O)c1snc(C(N)=O)c1N)C(C(=O)NCc1ccccc1)c1ccc(O)cc1` (centres undefined) belongs “inactive”; to `Cc1ccc(SC(CC(=O)c2ccc(C(C)(C)C)cc2)C(=O)O)cc1` (centres undefined), “inactive”; to `COc1ccc(C2CC(=O)c3cnc(N4CCN(Cc5ccccc5)CC4)nc3C2)cc1` (centres undefined), “inactive”. The same measure, in the same setting: to `CC(=O)Nc1ccc(S(=O)(=O)N2CCN(CCCOc3cc(C)ccc3C)CC2)cc1` belongs “inactive”; to `COc1cc(/C=C/C(=O)OCC(=O)Nc2c(C)n(C)n(-c3ccccc3)c2=O)ccc1OCC#N`, “inactive”. For the compound `Cc1cc2oc(C(=O)N(Cc3ccco3)C3CCS(=O)(=O)C3)cc(=O)c2cc1Cl` (centres undefined), the outcome was inactive. Still for that read-out and setting: to `CCOCCCn1cnc2c(c1=O)c1nc3ccccc3nc1n2-c1ccc(C)cc1` belongs “inactive”; to `O=C(c1ccccc1F)N1CCN(c2ccc([N+](=O)[O-])cc2-n2cccc2)CC1`, “inactive”.

Regarding `CN(CC(=O)Nc1ccc(F)cc1)C(=O)COC(=O)c1ccccc1`, the potentiation was 27% (active). For `O=C(NC1CC1)c1ccc2c(c1)N(Cc1ccc(Cl)cc1)CCS2`, the outcome was inactive. Same read-out and setting: to `O=C(Nc1ccc2c(c1)OCO2)c1cnn2cccnc12` belongs “inactive”; to `CCc1nc2ccccc2n1Cc1ccccc1F`, “inactive”. For the compound `CN(Cc1ccco1)C(=O)Cn1ncc2c([nH]c3ccccc32)c1=O`, the result was inactive. Same read-out and setting: the value for `CN1CCN(NC(=O)Nc2cc(Cl)cc(Cl)c2)CC1` was “inactive”; that for `Cc1ccc2nc(C(=O)N3CCc4c([nH]c5ccccc45)C3c3ccccn3)cn2c1` (centres undefined) was “inactive”; that for `Clc1ccc(N=C2SCC3CCCCN23)cc1` (centres undefined) was “inactive”. On the same count and under the same terms, the value for `O=S(=O)(c1ccc(Oc2ccc(Br)cc2)cc1)N1CCOCC1` was “inactive”; that for `O=S(=O)(Nc1ccc(S(=O)(=O)Nc2cccc3ccccc23)cc1)c1ccccc1` was “inactive”. In the case of `COc1ccc(N(C(=O)c2snc(C(N)=O)c2N)C(C(=O)NC2CCCCC2)c2ccc(C)o2)c(OC)c1` (centres undefined), the result was inactive. Same read-out and setting: to `Cc1ccc(S(=O)(=O)Nc2ccc(N=Nc3ccc(O)cc3)cc2)cc1` belongs “inactive”; to `O=C(c1ccccc1)c1coc2ccc(O)c(CN3CCOCC3)c12`, “inactive”. As for `CCOc1ccc(N=CNc2ccc(OCC)cc2)cc1`, the potentiation was 18% (active). Take `COCCSc1ccccc1C(=O)N1CCC(Cc2ccccc2)CC1`: the outcome was inactive.

Regarding `O=C(c1ccccc1F)N1CCN(c2ccc([N+](=O)[O-])c3cccnc23)CC1`, the outcome was inactive. On the same count and under the same terms, the value for `Cc1ccc(NS(=O)(=O)c2cc(C(=O)N3CCc4ccccc4C3)ccc2Cl)cc1` was “inactive”. Same read-out and setting: the value for `CCn1cc(CN2CCC(n3nccc3NC(=O)CCOc3ccccc3)CC2)c(C)n1` was “inactive”; that for `CCN1CCN(c2ccc(S(=O)(=O)N3CCCCC3)cc2NC(=O)COc2cc(C)ccc2Cl)CC1` was “inactive”; that for `CN(C)CCCCOc1cccc(Br)c1` was “inactive”. Same read-out and setting: the value for `CC(C)c1ccc(C(C)NCCS(=O)(=O)c2ccc(Br)cc2)cc1` (centres undefined) was “inactive”. For `COc1cc2c(C(=O)N3CCN(C)CC3)c(CSc3ccccc3)n(C)c2cc1Br`, the result was inactive. On the same count and under the same terms, the value for `Cc1c(N2C(=O)/C(=C/c3ccccc3)SC2=S)c(=O)n(-c2ccccc2)n1C` was “inactive”; that for `Cc1n[nH]c(C)c1Cc1c(F)cccc1Cl` was “inactive”. On the same count and under the same terms, the value for `O=C(Nc1ccc([N+](=O)[O-])cn1)C1CCCCC1` was “inactive”; that for `O=c1[nH][nH]c(-c2ccccc2)c1C=Nc1ccc(F)cc1F` was “inactive”; that for `COc1ccccc1C1/C(=C(\O)c2ccc3c(c2)OCCO3)C(=O)C(=O)N1Cc1cccnc1` (centres undefined) was “inactive”.

Consider `CCN(CC)CCSc1nnc2c3ccccc3n(Cc3ccccc3)c2n1`, for which the result was inactive. Still for that read-out and setting: to `CCCn1c(SCC(=O)N2c3ccccc3Sc3ccccc32)nc2c1c(=O)n(C)c(=O)n2C` belongs “inactive”.
